This is a sample that favours compounds with a hit; in the whole collection about 3.1% have one here.
HIF-2a block: inhibitors of HIF-2a; 786-0 RCC cells HIF-2a reporter, luciferase luminescence, overnight; inhibition, % at 18.8 µM; 0.72% of 360,000 active;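 active = inhibition of the luminescence signal of 40% or more relative to plate controls, in a single-dose primary screen at 18.75 µM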
MITF TRPM1 inh: inhibitors of MITF-driven TRPM1 promoter in melanoma cells. SK-MEL-5 TRPM1 promoter luciferase, 24 h. inhibition, % at 12.5 µM. 0.83% of 330,000 active;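 active = mean inhibition across replicates of 60% or more, whatever share of single replicates reaches that level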
ABHD5-PLIN5 inh: blocks binding of human ABHD5 to perilipin-5. Q00G26+Q8WTS1. Split G. princeps luciferase complementation, luminescence, 4 h. inhibition, % at 4 µM. 0.78% of 360,000 active;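 active = inhibition above the mean inhibition across every tested compound plus 3 SD, cut at about 22% in these data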
Target sequence (Q00G26 whole entry, looked up): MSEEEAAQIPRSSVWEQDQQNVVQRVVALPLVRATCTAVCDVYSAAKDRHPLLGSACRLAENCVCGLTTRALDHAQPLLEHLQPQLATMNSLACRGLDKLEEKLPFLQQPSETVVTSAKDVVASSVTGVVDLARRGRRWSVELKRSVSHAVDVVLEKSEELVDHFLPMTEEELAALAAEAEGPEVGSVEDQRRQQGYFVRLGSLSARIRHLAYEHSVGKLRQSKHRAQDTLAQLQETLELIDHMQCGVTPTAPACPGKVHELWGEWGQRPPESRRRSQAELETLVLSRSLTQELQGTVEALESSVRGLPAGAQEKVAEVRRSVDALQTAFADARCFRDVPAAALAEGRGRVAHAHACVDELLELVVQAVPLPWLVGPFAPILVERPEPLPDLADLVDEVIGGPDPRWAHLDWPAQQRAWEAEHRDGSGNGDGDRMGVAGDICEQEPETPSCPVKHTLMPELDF
Target sequence (Q8WTS1 whole entry, looked up): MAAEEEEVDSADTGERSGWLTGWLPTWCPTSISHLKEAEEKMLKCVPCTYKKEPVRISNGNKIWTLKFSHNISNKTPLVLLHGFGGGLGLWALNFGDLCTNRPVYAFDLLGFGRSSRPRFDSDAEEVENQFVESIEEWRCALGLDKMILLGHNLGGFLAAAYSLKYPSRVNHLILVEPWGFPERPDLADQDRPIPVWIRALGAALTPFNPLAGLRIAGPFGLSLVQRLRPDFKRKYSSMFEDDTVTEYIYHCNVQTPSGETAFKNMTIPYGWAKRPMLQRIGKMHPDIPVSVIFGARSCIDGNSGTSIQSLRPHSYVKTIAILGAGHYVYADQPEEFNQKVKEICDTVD
Peg3 promoter: inhibitors of Peg3 promoter. inhibition, % at 20 µM. 1.7% of 360,000 active. HeLa PEG-Prom luciferase reporter, luminescence, overnight. AID 588405;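 active = inhibition of at least 50% at 20 µM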
CF NFkB inh: inhibitors of cystic fibrosis induced NF-kB | KKLEB NF-kB-GFP reporter, PAF-induced, GFP fluorescence overnight | inhibition, % at 5 µM | 0.86% of 360,000 active;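 active = at least 50% inhibition at 5 µM, scaled per plate between neutral and stimulator controls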;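 also: PAF is a Pseudomonas aeruginosa culture filtrate used as stimulus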
KKLEB cytotox: counter-screen for CF NF-kB inhibitors: cytotoxicity; 0.36% of 360,000 active; activity change (cytotoxicity), % at 5 µM; KKLEB CF airway cells viability, ATPlite luminescence, overnight; active compounds read low; cells stimulated with P. aeruginosa culture filtrate;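 active = corrected activity change at or below -50% at 5 µM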
CF NFkB conf: confirmation of cystic fibrosis induced NF-kB inhibitors. shares compounds with CF NFkB inh. KKLEB CF airway cells, PAF-induced NF-kB-GFP fluorescence, overnight. inhibition, % at 5 µM. 64% of 1,300 active. AID 602472; in the data active = inhibition above about 40%;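 also: stimulus PAF is a Pseudomonas aeruginosa filtrate and not platelet activating factor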
Large screens that a line does not name were inactive (follow-up assays come after a bar, where shown).

O=C(c1ccoc1)N1CCC2(CCCN(Cc3ccc(F)c(F)c3)C2)C1 (stereo not given)	none
Cc1cnc(NC(=O)CCCc2nc3ccccc3s2)s1	Peg3 promoter 98.5, CF NFkB inh 83.6 | CF NFkB conf 88.6
CCCCNC(=O)c1ccc(Cc2cn(C)c3ccccc23)nc1	none (no result: MITF TRPM1 inh)
COc1ccc(C(=O)NCc2cccnc2)cc1S(=O)(=O)N1CCCc2ccccc21	none
CN(C)S(=O)(=O)c1ccc(N2CCCC2)c(C(=O)N2CCN(S(=O)(=O)c3ccc(F)cc3)CC2)c1	none
O=C(Nc1ccc2c(c1)OCCO2)C(C1CC1)n1c(=O)c(-c2cc3ccccc3[nH]2)nc2ccccc21 (stereo not given)	none (no result: MITF TRPM1 inh, Peg3 promoter, CF NFkB inh, KKLEB cytotox)
C=C1C(=O)[C@]23C[C@H]1CC[C@H]2[C@]1(C)[C@@H](OC(C)=O)CC[C@@](C)(C(=O)O)[C@H]1C[C@@H]3OC(C)=O	CF NFkB inh 62.4 (no result: MITF TRPM1 inh) | CF NFkB conf inactive
COc1ccc2c(c1OC)C(=O)N1c3ccccc3C(=O)N(c3ccccc3)C21 (stereo not given)	CF NFkB inh 68 | CF NFkB conf 97
CNC(=S)Nc1cccc2[nH]ncc12	none
COc1ccc(/C=C/C(=O)c2ccc([N+](=O)[O-])o2)cc1	Peg3 promoter 100.7, CF NFkB inh 51.1 (no result: MITF TRPM1 inh) | CF NFkB conf inactive
O=C1c2ccccc2C(=O)N1CCC#Cc1ccc2cc(CCCO)oc(=O)c2c1	none
C=C1C(=O)O[C@@H]2[C@H]3O[C@]3(C)CC/C=C(\C)CC[C@@H]12	CF NFkB inh 69.0 | CF NFkB conf 77.2
O=C(Nc1ccc(NC(=O)c2ccccn2)cc1)C(=O)Nc1ccc2c(c1)OCCO2	CF NFkB inh 55.4 | CF NFkB conf inactive
O=C(Nc1cccnc1)c1sc2cccc(F)c2c1Cl	CF NFkB inh 52.6 | CF NFkB conf 53.7
Cc1ccc(Cc2cnc(NC(=O)/C(C#N)=C/c3ccc(-c4ccccc4[N+](=O)[O-])o3)s2)cc1	CF NFkB inh 51.5 | CF NFkB conf inactive
OC(c1cccc(F)c1)c1ncc(-c2ccc(Oc3ccccc3)cc2)[nH]1 (stereo not given)	none (no result: MITF TRPM1 inh)
O=C(Nc1cc(S(=O)(=O)Nc2ccc(Cl)cc2)ccc1O)c1ccc(S(=O)(=O)N2CCCCCC2)cc1	none
Cc1ccc(C(=O)CN2/C(=C(\O)c3ccccc3)C(=O)c3ccccc3S2(=O)=O)c(C)c1	none
FC(F)(F)c1cc(C(F)(F)F)c2ccc(N3CCN(c4ccc(Cl)cc4)CC3)nc2n1	none
COc1ccc(/C=N/N2CCN(c3ccc(Cl)cc3)CC2)cc1O	none
CCCCn1nc(C(=O)Nc2ccc3c(c2)OCO3)c2ccccc2c1=O	none
O=C(NCCc1c[nH]c2ccccc12)c1cc([N+](=O)[O-])cc([N+](=O)[O-])c1	none (no result: MITF TRPM1 inh)
O=C(Nc1ccc(OCC(F)(F)C(F)F)c(C(F)(F)F)c1)c1ccccc1	none
Cc1cc(C)cc(-n2ncc3c2CCCC3NC(=O)c2ccccc2)c1 (stereo not given)	none (no result: MITF TRPM1 inh)
O=C(Oc1ccc(Cl)c2cccnc12)c1cccc([N+](=O)[O-])c1	none
C[C@@H]1CN([C@@H](C)CO)S(=O)(=O)c2ccc(/C=C/c3ccccc3)cc2O[C@@H]1CN(C)Cc1ccc(C(=O)O)cc1	none (no result: MITF TRPM1 inh)
CCN(CC)S(=O)(=O)c1ccc(-c2nnc(SCC(=O)N3CCOCC3)o2)cc1	none
CCOC(=O)c1ccc(NC(=O)Nc2nncs2)cc1	CF NFkB inh 66.3 (no result: MITF TRPM1 inh) | CF NFkB conf 80.8
Clc1ccc(-c2csc3ncnc(N4CCc5ccccc5C4)c23)cc1	CF NFkB inh 54.9 | CF NFkB conf 45.6
COc1ccccc1NS(=O)(=O)c1ccc(-c2cnc(C3CC3)o2)cc1	CF NFkB inh 54.1 | CF NFkB conf 70.5
CC1=C(C(=O)N2CCOCC2)CC(CC(=O)NCc2cccs2)C(=O)N1CCC1=CCCCC1 (stereo not given)	none (no result: MITF TRPM1 inh)
CCOC(=O)C1=C(CC)Nc2ccccc2N=C1NC(=O)c1oc2ccccc2c1C	Peg3 promoter 64, CF NFkB inh 76 | CF NFkB conf 95
O=C(NCCc1c[nH]c2ccccc12)c1ccc([N+](=O)[O-])o1	CF NFkB inh 70 (no result: MITF TRPM1 inh) | CF NFkB conf 43
O=C(CN1C(=O)NC2(CCCc3ccccc32)C1=O)c1ccc(F)c(F)c1 (stereo not given)	CF NFkB inh 55.9 | CF NFkB conf inactive
CC(C)Cc1nc2oc3c(NCC4CCCO4)ncnc3c2c2c1CCC2 (stereo not given)	Peg3 promoter 61, CF NFkB inh 76 | CF NFkB conf 90
CC1(C)OC2CC3C4CC(F)C5=CC(=O)C=CC5(C)C4(F)C(O)CC3(C)C2(C(=O)CO)O1 (stereo not given)	CF NFkB inh 75 | CF NFkB conf inactive
NC(CCc1ccccc1)c1csc(Nc2ccc(C(=O)NCCO)cc2)n1 (stereo not given)	none (no result: MITF TRPM1 inh)
Cc1ccc(Nc2nc3nonc3[nH]c2=O)cc1Cl	CF NFkB inh 51.7 | CF NFkB conf 80.7
Cc1ccc(C)c2sc(N3CCN(C(=O)c4ccc([N+](=O)[O-])o4)CC3)nc12	none
CCOC(=O)N1CCN(c2ncnc3scc(-c4ccc(Cl)cc4)c23)CC1	none
O=[N+]([O-])c1cccc(/C=N/Nc2cc(N3CCOCC3)ncn2)c1	Peg3 promoter 62, CF NFkB inh 53 | CF NFkB conf 72
Cc1cc2ccccn2c1C(=O)c1ccc(NN)c([N+](=O)[O-])c1	CF NFkB inh 55.8 | CF NFkB conf inactive
CN(C)S(=O)(=O)c1cccc(NC(=O)c2ccccc2SCC(=O)N2CCCC2)c1	none (no result: MITF TRPM1 inh)
C=C(C(=O)c1ccccc1)C(C)C(=C)C(=O)c1ccccc1	HIF-2a block 91.0, ABHD5-PLIN5 inh 22.4, Peg3 promoter 104.3, CF NFkB inh 56.6 (no result: MITF TRPM1 inh) | CF NFkB conf inactive
C[C@@H]1C[C@H]2[C@@H]3C[C@H](F)C4=CC(=O)C=C[C@]4(C)[C@@]3(F)[C@@H](O)C[C@]2(C)[C@@]1(O)C(=O)CO	CF NFkB inh 78 | CF NFkB conf inactive
S=C(NCc1ccco1)Nc1ccc(Oc2ccccc2)cc1	none
CCCC1O[C@@H]2C[C@H]3[C@@H]4CCC5=CC(=O)C=C[C@]5(C)[C@H]4[C@@H](O)C[C@]3(C)[C@]2(C(=O)CO)O1 (stereo not given in full)	CF NFkB inh 89.9 | CF NFkB conf inactive
CCOc1ccccc1N1CCN(c2nc3ccccc3nc2C(C#N)C(=O)OC)CC1 (stereo not given)	CF NFkB inh 90.0 | CF NFkB conf 46.8
COC(=O)[C@]1(C)CCC[C@@]2(C)C3CC[C@@]4(C)C[C@]3(CCC21)CC(=O)N4C (stereo not given in full)	none
COc1ccc(C2c3ccc4ccccc4c3Oc3ncn(CCN4CCOCC4)c(=N)c32)cc1OC (stereo not given)	none
CC(C)C(N)c1csc(Nc2cc(Oc3ccccc3)ncn2)n1 (stereo not given)	none (no result: MITF TRPM1 inh)
